The values below come from ChEMBL document CHEMBL4513142, “CO-ADD screening of Indiana University - Purdue University Indianapolis (USA) compounds”.

Each structure is given as a SMILES string. Values joined by “and” are separate entries in the source; they are usually repeats but may differ in a detail not shown here. Equal values may be shown once. Entries with a potency or affinity are not part of this list.

One assay concerns Staphylococcus aureus. The settings on record: Concentration 32 ug.mL-1, ASSAY_TEST Inhibition of Bacterial Growth, detection method Absorption (OD600), MEDIA CAMHB, plate type 384well, NBS, CORNING #3640, time 18 hr.
The next assay deals with Escherichia coli. The settings on record: Concentration 32 ug.mL-1, ASSAY_TEST Inhibition of Bacterial Growth, detection method Absorption (OD600), MEDIA CAMHB, plate type 384well, NBS, CORNING #3640, time 18 hr.

One may read the Inhibition as the drop in the measured response relative to a control, in per cent.

`O=C(NC(CCCc1ccccc1)C(=O)O)c1cccc2ccccc12` (stereo not given): in the assay on Staphylococcus aureus (32 ug/mL), the Inhibition is 21.08% and 19.14%.

With `[C-]#[N+]c1ccc(C(=O)NC(Cc2ccc(C(F)(F)F)cc2)C(=O)NCCC)cc1` (stereo not given), the Inhibition with Staphylococcus aureus stood at 24.86%; with Escherichia coli it was 13.88%.

Take `NC(Cc1ccccc1I)C(=O)O.O=C(O)C(F)(F)F` (stereo not given): the Inhibition was 9.99% and 15.72% in the assay with Staphylococcus aureus (32 ug/mL); 13.12% and 15.99% in the assay with Escherichia coli (32 ug/mL).

Turning to `CCCNC(=O)C(Cc1ccccc1)NC(=O)c1ccc(F)cc1` (stereo not given), the Inhibition turned out to be 30.52% in the assay on Staphylococcus aureus and 11.25% with Escherichia coli.

As to `NC(=O)[C@H](Cc1ccccc1)NC(=O)c1cccnc1`, the Inhibition is 29.26% and 26.43% with Staphylococcus aureus (32 ug/mL); 20.31% and 18.99% in the assay on Escherichia coli (32 ug/mL).

With `CCCNC(=O)C(Cc1ccccc1)NC(=O)Cc1ccccc1` (stereo not given), the Inhibition with Staphylococcus aureus is reported as 29.57%; in the assay on Escherichia coli, 14.02%.

With `[C-]#[N+]c1ccc(C(=O)NC(CC=C)C(=O)NCCC)cc1` (stereo not given), the results for the Inhibition in the assay with Staphylococcus aureus and in the assay on Escherichia coli were 14.2% and 6.66%, respectively.

As for `C[C@H](NC(=O)c1ccccc1Cl)C(=O)O`, the Inhibition in the assay on Staphylococcus aureus (32 ug/mL) is 13.46% and 14.36%; in the assay on Escherichia coli (32 ug/mL), 2.9% and -3.06%.

On to `CCCNC(=O)C(Cc1ccc(F)cc1)NC(=O)c1ccccc1` (stereo not given), for which the Inhibition is recorded as 25.83% in the assay on Staphylococcus aureus and 9.01% with Escherichia coli.

As for `O=C(NC(Cc1ccc(Cl)nc1)C(=O)O)c1ccccc1` (stereo not given), the Inhibition in the assay on Staphylococcus aureus (32 ug/mL) was 22.85% and 23.42%; with Escherichia coli (32 ug/mL) it was 9.12% and 5.81%.

On to `[C-]#[N+]c1ccc(C(=O)NC(CC)C(=O)NCCC)cc1` (stereo not given), for which the Inhibition in the assay on Staphylococcus aureus was 19.19%; in the assay on Escherichia coli, 3.26%.

Regarding `O=C(Cc1cccc(Br)c1)N[C@@H](Cc1ccccc1)C(=O)O`, the Inhibition in the assay with Staphylococcus aureus (32 ug/mL) was 8.37% and -0.37%; with Escherichia coli (32 ug/mL), 5.53% and 8.68%.

Consider `NC(Cc1ccc(F)cc1)C(=O)O.O=C(O)C(F)(F)F` (stereo not given), for which the Inhibition with Staphylococcus aureus (32 ug/mL) is 15.79% and -3.39%; in the assay with Escherichia coli (32 ug/mL), 9.45% and 2%.
